Data on 132 sequences can be found in PubChem BioAssay AID1159506 (National Center for Advancing Translational Sciences (NCATS), 2015).

The full ranking holds about 59,000 sequences; the median of the read-out is about -0.00055, and the lowest 2% start at about -2. The sample as a whole holds a higher share of the lowest values than the screen did.

This assay in a line: Identification of proteins required for the processing of the EWS-FLI1 nascent transcript.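 Further: robust z of luciferase light less the median z of siRNAs with the same seed.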 The settings on record: TC32 Ewing sarcoma NR0B1-luc vs CMV-luc (EWS-FLI1 target promoter against control promoter), 48 h; screened at 20 nM (by protocol). In outline: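 TC32 Ewing sarcoma cells carrying NR0B1-promoter or CMV-promoter luciferase reporters were reverse-transfected with single siRNAs at 20 nM, three per gene genome-wide. Luminescence was read after 48 h and normalized to non-targeting controls.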
As to UAACCGUUCCCGCAAACAC against TFAP2E, the seed-corrected z-score was -0.2.
In the case of UUUGGUGACUGGACCGUUC against TRIM24, the seed-corrected z-score is -0.553.
The result for UUUGAGUAGAGCAGCAUCC against SENP3 reads -2.41; that for UUCUGCUUCAUGUUGAGCC against RECQL4, -0.111; that for UACAGGGCAAUGAACAGGG against FGR, 0.274.
As to AGAUGAAAAAGUAAGGCCG against TRIM58, the seed-corrected z-score is -0.628.
Next, UCUUGACUGACUUUCUUCU against FAM173B: -2.2; AUAAGGAUUACUAGUUUUG against CDK8: 0.165; AAAGCGAAGAGGUCUAGGC against PASK: 0.632.
The result for UUAGGUGCGCGGCUAACUG against COL9A3 reads -2.65.
In the case of UAUAAGAAAUGGUUUUGUC against OR6C6, the seed-corrected z-score was found to be 0.719.
Next, UGAGCUACAUGUGAAGGCC against ZNF35: -0.965.
Next, UUUGCAUCGUGGUAUUUCC against CTCFL: 0.259.
The result for UACUGAUUGAGUGCCCUGC against FGGY reads -5.78.
As to UCUGUUUCCAUUGCGUUCU against FLJ41278, the seed-corrected z-score worked out at -0.527.
Next, UGAUUUAAUCUUGCCGCCC against PHLDB1: 0.669; AAUGGUAAACUUGAUUUCA against TP53I11: 0.091; AGAUGUUCCACACUCUGCC against C1orf95: -3.59.
UAGAUCACCAAGCCCUUCC against EFNB1: the seed-corrected z-score was -0.0268.
As for UGAAAAGCGCUGCUUAACC against PRSS45, the seed-corrected z-score came to 0.905.
Next, AAUAUUGUAAGAAGAAGGG against NT5C3B: 0.882; UUAGAUCCAUGCUAUAAGC against PMS2P12: -0.142.
For AAACUUUGGAUGUUUUUGG against PPBP, the seed-corrected z-score was found to be 0.549.
The result for UUUUCUUGCGUAUGAAUUC against ZNF302 reads 0.913.
The result for AAAGCUCUUCUAAUGAUAG against CMPK2 reads 1.05.
Next, UGAUCUCCAAUCACAUGCC against ARFGEF2: -0.117.
Take UCUUGUCGAAAAGCUCACC against KIAA1161: the seed-corrected z-score is 0.789.
On to UUUUAUUCUUUCGCUUUUU against MEAF6, for which the seed-corrected z-score was -1.39.
UCCGGUCAAACUUAGUGCC against AQR: the seed-corrected z-score was -3.37.
Next, AUCGAUUCCAUUUCAAGGC against SERHL: 0.0431; UUGGUGAAUAAAUAUCAUC against ZBTB25: 0.411; UCCGAGUCAAUACUGUAUC against UIMC1: 0.162.
AACUUGGUAGCGGCUUUGG against CDHR1: the seed-corrected z-score was -0.12.
Next, UACAUAGCUGCAUAGACAC against PLPPR5: -2.18.
As to AGACAUAACACUACGAGAC against GBA2, the seed-corrected z-score amounted to 0.274.
The result for UGAUCAUCAGCGGUGAGGC against HMGB3P19 reads -1.07; that for UAGACUGUCACGUUGUAUG against SEZ6L, 0.278.
As for UGUCCAUAAACAGUAAAGG against ZNF30, the seed-corrected z-score is -2.51.
As to AACUGUCUUGUUGCUCUUG against NFKBID, the seed-corrected z-score stood at -0.0314.
Next, UUUCAGAUAAGCACGAAGC against EIF3M: 1.89; UGCACGAUCCGUUUGCUUC against RNASE11: -0.108.
Next, AAUGUGAUCAAAAAUAGCC against NAT2: 0.2; AAACACGUAGGGCACAUUC against SNU13: -5.96.
As to UGUAGUAACAGAGCCACGC against PPY, the seed-corrected z-score was 0.227.
The result for AAACUGAGAAACAUCAAGG against ZNF433 reads -1.01; that for UUUCUCAACUGCAUGAAAG against LINC00264, -0.13; that for UGAUCUAUGAGUACGUCCG against SBNO1, -0.107.
In the case of UUCUGUGGAAGAUUUCUGG against TOP3A, the seed-corrected z-score worked out at -0.163.
Next, UCCAAGAUGAUUCCUCUCC against ZNF557: -0.0489; UGUGGUCAAAGAGGAGAUG against SH3TC2: -2.8; UUCUUAUAACCAUUGACUG against SLCO1B3: 0.328.
With UUUUCAUCUGGUAAAAGGG against FAM13C, the seed-corrected z-score came to -1.06.
Next, UAAGAAAUGAUGCUCAAUG against LMAN1L: -0.257; UAUCUGAGGAGUUCUGACC against SLC22A2: 0.452; AAAUGGAAAUUCUCGAUGU against HTN1: 0.36.
Regarding UUCGGCUUCACUGUUAUCC against TNR, the seed-corrected z-score was -2.16.
The result for AAGUUUUCCAACGUACUCU against IL4 reads 0.239; that for UAUGAGUCCACAAUUGAUC against TMEM19, -11.
Next, UCCGUUUCCACAUAUCUAC against SUPT20H: -0.175; UUAUGUGAACCAUCGCAGG against CISD2: 0.515.
Next, UCUGGUUAUCAGAAAACCC against PCNP: 0.114; UUAGGCUCUUUGUAUGUCC against ELOVL4: 0.198; UCCUGGUUCACCAAUUUCU against COL9A1: -0.362.
As for AAGAGCAGUAUAGCCCUUG against FAM219B, the seed-corrected z-score is -2.73.
As for UAAAUGACAGAAGCCGUUG against SUCLG1, the seed-corrected z-score was -0.0373.
The result for UACGUGAGCUGUGAUGAGC against IRF4 reads -0.522; that for AUAGUUACAGAGGCAAGAG against MESTP3, 1.98; that for UCGUACUUUAAAGAUGUCC against CR1, -0.43.
In the case of UUGACUAUAAGUAAGUCUC against STXBP5, the seed-corrected z-score was -2.91.
With UUUCGCUAAGCUGCUCUUC against AQP9, the seed-corrected z-score is -0.131.
The sequence UAUGUUGUCACGCAGCACU against HIST1H4F came in with a seed-corrected z-score of 1.31.
Next, UUCGAGUGAAGACAGAAUC against ZNF318: -2.15; UGAGUCAUCCACGCAGUUC against PSCA: 0.371.
Next, AUAGGUACUGCACUGCAGG against GPS2: -0.377; CUUGUAGCUUCUCUACAUC against LOC441347: -0.389.
Next, UCAGUUUGAUUAUUUCUCU against RASSF4: 0.41; UUGGGUUGGAAGUCCACUG against SF3A1: -2.15; UUCCGUACAAAAUUGUGCA against ARAF: -0.24.
Sequence UCAAGUUACAGGUUCGGGC against DRG1 yielded a seed-corrected z-score of 1.09.
Next, UCCUUGUAGAGCUUGAUGG against TOP3B: 1.26; UUAGCUGCUGGGAACACUG against IL18BP: -2.28; ACACUGUAAAGCUCGGUGC against LARP1: 0.106.
The sequence AAUGCUUUUAAUGCUCUUC against CARHSP1 had a seed-corrected z-score of -0.968.
The result for ACAUAUAUAAGAAUAUCGG against ARL3 reads -0.177; that for ACAGAUAUAGGAGAAAGCC against NUMBL, 0.00267.
The result for AUCCGGUACACCAUGUGGU against CYTH2 reads -0.326; that for AAAAGUGGAACUUCUUCUC against TTLL8, -2.21.
For UUUCCGGAUCAGACCGUGC against RPS29, the seed-corrected z-score is 1.1.
In the case of UCUACUUUUCACAAUGACC against GCLM, the seed-corrected z-score came out at -0.666.
The result for AAUGAAUCAAAUGUAACGG against PNPT1 reads -0.376; that for ACAGGUGCAAACAAAGAGC against TMEM167B, -2.18; that for UGAGGUUAUACGUUCCCUG against KIAA1549, -0.0625.
The result for UUGUUUAUGAGCAAGGUGG against RPL41 reads -0.22; that for AAGAGAAUCAAAAUAGUGG against GPR63, -0.548.
The result for UACUCGAAGAUUUCCGUCC against SEC16B reads -0.242; that for UGCUUUAACUGGAUACAUC against NPHP1, -2.27.
For UAGGUGACGAUCUCCAUCA against HCK, the seed-corrected z-score stood at -1.81.
Consider UACUUGGACAAGUCCAAGA against LSM7, for which the seed-corrected z-score is 0.593.
UGAGCAUUUAUUGUGAGUG against OR2T6 gave a seed-corrected z-score of -0.244.
Next, AGAUUGUUAAGCAGCGUGU against C7orf43: 0.291; UAAUCUUUUCAUGCAACUC against SNCA-AS1: -2.06.
As to AAAGGUACUUUACCAGAUG against MTX2, the seed-corrected z-score is 0.416.
Next, UACACGUACGGGAUAUUUG against HTR3A: -0.067; AAGCUUUUCGUAGUCCUCA against NMRAL1: 0.164; UGGUUAUUAAUGGUGCACC against ELF2: -2.8.
Take UUUCCAACAUGAUCCACUG against TM2D2: the seed-corrected z-score came to 0.00525.
Next, UGACGGAUCAGUCUUAGCC against ATP5O: -0.31.
Next, UCCGCAUGAACUCGUAGCU against PLEKHJ1: 0.0613.
For the sequence UUCCAGUUAAACUGUAGCC against LOC643770, the seed-corrected z-score was -2.78.
In turn, UUGCUGAACAGAUCAGUCC against ELF5 gave a seed-corrected z-score of -0.256.
UCCGUGAGAACUCAUAAGG against TG yielded a seed-corrected z-score of -0.13.
For ACUUGGAAAUCUCUUUUCG against FAM117A, the seed-corrected z-score amounted to 0.27.
For UUUGUCUCAAGAAUUAUCA against SPTSSA, the seed-corrected z-score was 0.0457.
Next, UUCUUUCUGAGUCUGGUUA against RPL35: -3.01; UAGGCGAAUACAGUUAGGG against PRDM11: -0.0836; UCAGUUUGCAAUUAGGCAG against LOC113230: 0.933.
The result for UGAACAUCCAGUUCUUCCC against CHERP reads -1.4; that for UGGAUUAGCAUGACAGACC against COPB1, -2.98.
In turn, UACAGUUCAUCAAUCGUCA against APOA1BP displayed a seed-corrected z-score of 0.829.
The result for UGGAAUAUGACUCUUUGCC against STRA8 reads -0.991; that for UCCAGAAGCUGGAUGGUCC against GALE, -0.197.
Next, UACCUUAACCAUCCGAUGC against WDR6: 0.132; UCCACUUAAACACUCCUCC against DCLRE1C: -2.25; UGACUAUGAUGUUGAAUCC against OR8A1: -1.35.
As for AAUGCUAUUACGGUUGAUG against FBXL6, the seed-corrected z-score amounted to -0.269.
Regarding UCUGCGGUUACUCUCCAUC against TLX1, the seed-corrected z-score was determined as -0.0327.
Next, AAACUCUUUAGGAAAGAUG against POLR2D: -0.98; UGUCCUACCACAGUCUUCA against LINC00703: -0.2.
The result for UUGUGGUAGAUGGGACUGG against DOK3 reads -3.05.
For UUAUCUAUCACCCAAGCAG against RTN4IP1, the seed-corrected z-score is -0.598.
Next, UAGCCCUCACCAUAGAUGC against SYNGR2: 0.181.
The result for UUUAAGUCAAAUCUUGUCC against WTIP reads -0.633.
